The source of these data is PubChem BioAssay (NCI).

Common to all, as to assay: NCI-60 one-dose screen, 48 h (100 = growth as untreated, 0 = no growth, -100 = all killed)
The test system of one assay is SN12C renal. Particulars: 10 µM unless noted.
For a further assay, the system named is UO-31 renal. As to conditions: 10 µM unless noted.
A further assay has as its system ACHN renal. As to conditions: 10 µM unless noted.
Another assay relates to CAKI-1 renal. As to conditions: 10 µM unless noted.
A further assay concerns A498 renal. Particulars: 10 µM unless noted.
Another assay concerns CCRF-CEM leukemia. As to conditions: 10 µM unless noted.
The subject of the next assay is MOLT-4 leukemia. Particulars: 10 µM unless noted.
In another assay the test system is SR leukemia. As to conditions: 10 µM unless noted.
The test system of the next assay is RPMI-8226 leukemia. As to conditions: 10 µM unless noted.
In another assay the test system is OVCAR-8 ovarian. Particulars: 10 µM unless noted.
A further assay concerns OVCAR-5 ovarian. Particulars: 10 µM unless noted.
In a further assay the test system is OVCAR-4 ovarian. Particulars: 10 µM unless noted.
In a further assay the test system is SK-OV-3 ovarian. Particulars: 10 µM unless noted.
Another assay relates to IGROV1 ovarian. Particulars: 10 µM unless noted.
The subject of a further assay is OVCAR-3 ovarian. Particulars: 10 µM unless noted.
In another assay the test system is HS 578T breast. Particulars: 10 µM.
For the next assay, the system named is NCI/ADR-RES ovarian. As to conditions: 10 µM unless noted.
The subject of a further assay is TK-10 renal. Particulars: 10 µM unless noted.

About 83,000 compounds went through this panel and 20% of them were active in at least one assay; those are over-represented in the sample as a whole.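 Each cell line was grown in a 96-well plate and treated with one concentration of compound for 48 hours. Values below 10 were considered active.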 Unmarked numbers belong to inactive results. The source made the active and inactive calls.

With `COc1ccc2[nH]cc(C(c3ccc(Cl)cc3)N3CCCC3)c2c1` (stereo unspecified), the growth in the assay on SN12C renal is 109%; in the assay on UO-31 renal it was 59%; with ACHN renal it was 93.1%; in the assay with CAKI-1 renal, 89.4%; in the assay with A498 renal it was 87%; with CCRF-CEM leukemia it was 70.2%. Further, the growth in the assay with MOLT-4 leukemia was 75.1%; in the assay with SR leukemia, 59.9%; in the assay with RPMI-8226 leukemia it was 85.9%; in the assay with OVCAR-8 ovarian it was 94.8%; in the assay on OVCAR-5 ovarian it was 101%; in the assay on OVCAR-4 ovarian it was 104%. Besides, the growth in the assay on SK-OV-3 ovarian is 109%; in the assay on IGROV1 ovarian it was 83.2%; in the assay on OVCAR-3 ovarian, 99.5%; in the assay with HS 578T breast, 86.3%; in the assay on NCI/ADR-RES ovarian, 97.9%.

For the compound `O=C(/C=C/c1cn(-c2ccccc2)nc1-c1cccc(Nc2ccnc3cc(Cl)ccc23)c1)c1ccc2c(c1)OCO2`, the growth in the assay on SN12C renal was 117%; with UO-31 renal, 84.8%; with TK-10 renal, 123%; in the assay with ACHN renal it was 105%; in the assay on CAKI-1 renal, 100%; in the assay on CCRF-CEM leukemia it was 17.2%. In addition, the growth with SR leukemia was 8.67% (active); with RPMI-8226 leukemia, 59.2%; in the assay with OVCAR-8 ovarian, 91.9%; in the assay on OVCAR-5 ovarian, 106%; with OVCAR-4 ovarian, 143%; in the assay on SK-OV-3 ovarian, 113%. The figures for the growth in the assay on IGROV1 ovarian, with OVCAR-3 ovarian and in the assay on HS 578T breast were 96.8%, 117% and 105%, respectively.

For the compound `COc1ccc(C2CC(c3cccc(Nc4ccnc5cc(Cl)ccc45)c3)=NN2c2ccccc2)cc1` (stereo unspecified), the growth was 81.3% in the assay with SN12C renal; 77.4% in the assay on UO-31 renal; 111% in the assay with TK-10 renal; 58.8% with ACHN renal; 19.9% in the assay on CAKI-1 renal; 57.9% with CCRF-CEM leukemia. Besides, the growth in the assay with MOLT-4 leukemia is 64.3%; in the assay on SR leukemia, 29.7%; with RPMI-8226 leukemia, 67.9%; in the assay with OVCAR-8 ovarian, 76.4%; in the assay with OVCAR-5 ovarian it was 85.6%; in the assay on OVCAR-4 ovarian, 118%. The growth was 80.8% with SK-OV-3 ovarian, 74.8% in the assay with IGROV1 ovarian, 92.1% with OVCAR-3 ovarian and 78.3% in the assay on HS 578T breast.

For the compound `CC1=NOCC(=O)N1`, the growth with SN12C renal is 102%; with UO-31 renal, 96.5%; in the assay with TK-10 renal, 103%; in the assay with ACHN renal, 102%; in the assay on CAKI-1 renal, 96.3%; with CCRF-CEM leukemia, 90.3%. Besides, the growth in the assay with MOLT-4 leukemia was 102%; with SR leukemia, 97.5%; with RPMI-8226 leukemia, 99.9%; in the assay with OVCAR-8 ovarian, 107%; in the assay on OVCAR-5 ovarian, 95.3%; in the assay with OVCAR-4 ovarian, 95.4%. The growth with SK-OV-3 ovarian is 103%; in the assay with IGROV1 ovarian, 104%; in the assay on OVCAR-3 ovarian, 108%; in the assay on HS 578T breast, 117%; in the assay on NCI/ADR-RES ovarian it was 110%.

On to `CC(=O)Nc1nonc1-c1nc2ccccc2n1Cc1ccc(C(C)(C)C)cc1`, for which the growth in the assay with SN12C renal was 82.2%; in the assay on UO-31 renal, 46.1%; with TK-10 renal, 95.5%; in the assay with ACHN renal it was 82.1%; in the assay on CAKI-1 renal, 69%; with A498 renal it was -4.2% (active). Also, the growth was 78.4% with CCRF-CEM leukemia; 51.7% with MOLT-4 leukemia; 58% in the assay on RPMI-8226 leukemia; 78.4% in the assay with OVCAR-8 ovarian; 93.5% in the assay with OVCAR-5 ovarian; 81% with OVCAR-4 ovarian. Further, the growth is 88.9% in the assay with SK-OV-3 ovarian; 78.7% in the assay on IGROV1 ovarian; 71.3% in the assay on OVCAR-3 ovarian; 27.1% in the assay with HS 578T breast; 59.7% in the assay on NCI/ADR-RES ovarian.

In the case of `Fc1ccc(-c2ccnc3nc(-c4ccncc4)nn23)cc1`, the growth is 110% with SN12C renal; 84.5% with UO-31 renal; 96.6% in the assay with TK-10 renal; 104% in the assay on ACHN renal; 92.1% in the assay on CAKI-1 renal; 83.8% in the assay with A498 renal. The growth with CCRF-CEM leukemia is 110%; with MOLT-4 leukemia, 94.9%; in the assay on RPMI-8226 leukemia it was 98.5%; in the assay on OVCAR-8 ovarian, 96.5%; with OVCAR-5 ovarian, 100%; in the assay on OVCAR-4 ovarian, 109%. The growth with SK-OV-3 ovarian is 104%; in the assay on IGROV1 ovarian, 104%; with OVCAR-3 ovarian it was 105%; with HS 578T breast, 113%; in the assay with NCI/ADR-RES ovarian, 106%.

As for `COc1ccc(/C=C2\CCCC3=C2N=C2SC(C)=NN2C3c2ccc(OC)c(OC)c2)cc1OC` (stereo unspecified), the growth in the assay on SN12C renal is 26.6%; with UO-31 renal it was 36.1%; with TK-10 renal, 25.6%; with ACHN renal, 20.7%; in the assay with CAKI-1 renal, 26.1%; in the assay with A498 renal, 52.2%. Besides, the growth in the assay with CCRF-CEM leukemia is 3.82% (active); in the assay on SR leukemia, 14.3%; in the assay on RPMI-8226 leukemia, -24.9% (active); in the assay with OVCAR-8 ovarian, -4.14% (active); in the assay on OVCAR-5 ovarian, 26.5%; with OVCAR-4 ovarian it was 41.4%. Further, the growth in the assay with SK-OV-3 ovarian was 62.8%; with IGROV1 ovarian it was 30.4%; in the assay with OVCAR-3 ovarian, 23.8%; in the assay on HS 578T breast, 86.2%; in the assay with NCI/ADR-RES ovarian, 17.7%.

Consider `CCN(CC)C(Cl)=Nc1ccc(Cl)cc1`, for which the growth in the assay with SN12C renal was 99.2%; in the assay with UO-31 renal, 87.8%; with ACHN renal, 98.5%; in the assay on CAKI-1 renal it was 103%; in the assay with A498 renal it was 99.6%; in the assay with CCRF-CEM leukemia it was 100%. Moreover, the growth is 95.7% in the assay on MOLT-4 leukemia; 84.3% in the assay with SR leukemia; 95.1% in the assay on RPMI-8226 leukemia; 106% with OVCAR-8 ovarian; 105% in the assay with OVCAR-5 ovarian; 108% in the assay with OVCAR-4 ovarian. Besides, the growth in the assay on SK-OV-3 ovarian was 102%; in the assay on IGROV1 ovarian it was 109%; with OVCAR-3 ovarian it was 107%; with HS 578T breast it was 101%; in the assay with NCI/ADR-RES ovarian, 106%.

Consider `Clc1ccc(-c2nc(Br)cn3ccnc23)cc1`, for which the growth with SN12C renal is 86.5%; in the assay with UO-31 renal it was 40.3%; in the assay on TK-10 renal it was 85.7%; in the assay with ACHN renal it was 83.4%; with CAKI-1 renal, 73%; in the assay with CCRF-CEM leukemia, 92.8%. In addition, the growth in the assay with MOLT-4 leukemia was 78.9%; in the assay on SR leukemia, 92.2%; with RPMI-8226 leukemia, 93.4%; in the assay with OVCAR-8 ovarian it was 86.8%; in the assay with OVCAR-5 ovarian it was 90.4%; with OVCAR-4 ovarian, 112%. Moreover, the growth in the assay on SK-OV-3 ovarian was 88.5%; in the assay on IGROV1 ovarian it was 74.3%; with OVCAR-3 ovarian, 82.8%; in the assay with HS 578T breast, 91.3%.

With `COC(=O)C(C)NC1=C(Cl)C(=O)C(NC(C)C(=O)OC)=C(Cl)C1=O` (stereo unspecified), the growth in the assay with SN12C renal was 99.5%; in the assay with UO-31 renal, 89.8%; with TK-10 renal, 121%; in the assay on ACHN renal, 106%; in the assay on CAKI-1 renal, 103%; with A498 renal, 89.3%. Moreover, the growth was 96% with CCRF-CEM leukemia; 93.5% in the assay with MOLT-4 leukemia; 92.9% in the assay with SR leukemia; 96.1% in the assay with RPMI-8226 leukemia; 94.2% with OVCAR-8 ovarian; 78.6% in the assay on OVCAR-4 ovarian. The growth in the assay on SK-OV-3 ovarian was 105%; in the assay on IGROV1 ovarian, 120%; in the assay on OVCAR-3 ovarian, 61.2%; with HS 578T breast, 113%; in the assay on NCI/ADR-RES ovarian, 101%.
